# Test results taken from paper PMC11006913.
# Substitutions are numbered along the chain they refer to.
# Experiments:
# Test in all cases: PBM; 200 nM protein, PBS
# Details in all cases: dsDNA, one strand shown
# VENTX [1] = molecular target: T1, VENTX (Homo sapiens, UniProt O95231 78-163, R121Q)
# T1 sequence: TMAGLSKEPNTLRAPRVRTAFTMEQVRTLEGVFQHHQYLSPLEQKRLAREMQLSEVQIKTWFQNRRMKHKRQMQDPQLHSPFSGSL
# HOXB9 [2] = molecular target: HOXB9 (Homo sapiens, UniProt P17482 171-250, T197M)
# VENTX [3] = molecular target: T2, VENTX (Homo sapiens, UniProt O95231 78-163)
# T2 sequence: T1 sequence with Q44R
# PAX4 [4] = molecular target: T3, PAX4 (Homo sapiens, UniProt O43316 9-242, R200K)
# T3 sequence: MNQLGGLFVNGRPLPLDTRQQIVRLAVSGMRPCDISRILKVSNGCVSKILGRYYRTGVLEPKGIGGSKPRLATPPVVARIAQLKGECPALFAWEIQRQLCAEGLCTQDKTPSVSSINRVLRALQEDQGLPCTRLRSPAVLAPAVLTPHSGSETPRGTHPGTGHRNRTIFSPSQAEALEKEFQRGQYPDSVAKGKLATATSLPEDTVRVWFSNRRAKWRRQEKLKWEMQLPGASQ
# PRRX1 [5] = molecular target: PRRX1 (Homo sapiens, UniProt P54821 80-166, F113S)
# Sequence of PRRX1 (Homo sapiens, UniProt P54821 80-166, F113S) (P54821 80-166 F113S): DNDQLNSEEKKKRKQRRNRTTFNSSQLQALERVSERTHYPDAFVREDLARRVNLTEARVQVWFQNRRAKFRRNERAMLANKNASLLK
# VENTX [6] = molecular target: T4, VENTX (Homo sapiens, UniProt O95231 78-163, Y115F)
# T4 sequence: T1 sequence with Y38F, Q44R
# PAX4 [7] = molecular target: T5, PAX4 (Homo sapiens, UniProt O43316 9-242)
# T5 sequence: T3 sequence with K192R
# HOXB9 [8] = molecular target: HOXB9 (Homo sapiens, UniProt P17482 171-250)
# Sequence of HOXB9 (Homo sapiens, UniProt P17482 171-250) (P17482 171-250): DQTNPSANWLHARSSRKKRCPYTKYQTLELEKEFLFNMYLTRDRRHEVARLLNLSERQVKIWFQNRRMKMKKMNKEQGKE
# ALX1 [9] = molecular target: ALX1 (Homo sapiens, UniProt Q15699 118-204, L144V)
# Sequence of ALX1 (Homo sapiens, UniProt Q15699 118-204, L144V) (Q15699 118-204 L144V): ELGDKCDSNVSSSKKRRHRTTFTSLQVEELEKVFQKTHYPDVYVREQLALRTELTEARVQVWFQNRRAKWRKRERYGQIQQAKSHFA
# ALX3 [10] = molecular target: ALX3 (Homo sapiens, UniProt O95076 139-225, N203Q)
# Sequence of ALX3 (Homo sapiens, UniProt O95076 139-225, N203Q) (O95076 139-225 N203Q): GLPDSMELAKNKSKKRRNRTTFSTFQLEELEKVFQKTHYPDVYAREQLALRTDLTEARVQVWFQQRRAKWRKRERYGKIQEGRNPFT
# PAX4 [11] = molecular target: T6, PAX4 (Homo sapiens, UniProt O43316 9-242, R200Q)
# T6 sequence: T3 sequence with K192Q
# ALX1 [12] = molecular target: ALX1 (Homo sapiens, UniProt Q15699 118-204, L144R)
# Sequence of ALX1 (Homo sapiens, UniProt Q15699 118-204, L144R) (Q15699 118-204 L144R): as the sequence (Q15699 118-204 L144V) above, with V27R counted along it
# PAX4 [13] = molecular target: T7, PAX4 (Homo sapiens, UniProt O43316 9-242, F177V)
# T7 sequence: T3 sequence with F169V, K192R
# ALX3 [14] = molecular target: ALX3 (Homo sapiens, UniProt O95076 139-225)
# Sequence of ALX3 (Homo sapiens, UniProt O95076 139-225) (O95076 139-225): as the sequence (O95076 139-225 N203Q) above, with Q65N counted along it
# PAX4 [15] = molecular target: T8, PAX4 (Homo sapiens, UniProt O43316 9-242, F177Y)
# T8 sequence: T3 sequence with F169Y, K192R
# ALX3 [16] = molecular target: ALX3 (Homo sapiens, UniProt O95076 139-225, L168Q)
# Sequence of ALX3 (Homo sapiens, UniProt O95076 139-225, L168Q) (O95076 139-225 L168Q): as the sequence (O95076 139-225 N203Q) above, with L30Q, Q65N counted along it
# HOXB9 [17] = molecular target: HOXB9 (Homo sapiens, UniProt P17482 171-250, R186Q)
# Sequence of HOXB9 (Homo sapiens, UniProt P17482 171-250, R186Q) (P17482 171-250 R186Q): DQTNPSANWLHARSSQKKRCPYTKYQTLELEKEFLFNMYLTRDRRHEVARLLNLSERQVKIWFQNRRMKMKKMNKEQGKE
# ALX3 [18] = molecular target: ALX3 (Homo sapiens, UniProt O95076 139-225, L168V)
# Sequence of ALX3 (Homo sapiens, UniProt O95076 139-225, L168V) (O95076 139-225 L168V): as the sequence (O95076 139-225 N203Q) above, with L30V, Q65N counted along it
# PAX4 [19] = molecular target: T9, PAX4 (Homo sapiens, UniProt O43316 9-242, R227W)
# T9 sequence: T3 sequence with K192R, R219W
# ALX1 [20] = molecular target: ALX1 (Homo sapiens, UniProt Q15699 118-204)
# Sequence of ALX1 (Homo sapiens, UniProt Q15699 118-204) (Q15699 118-204): as the sequence (Q15699 118-204 L144V) above, with V27L counted along it
# ALX3 [21] = molecular target: ALX3 (Homo sapiens, UniProt O95076 139-225, N203S)
# Sequence of ALX3 (Homo sapiens, UniProt O95076 139-225, N203S) (O95076 139-225 N203S): as the sequence (O95076 139-225 N203Q) above, with Q65S counted along it
# PRRX1 [22] = molecular target: PRRX1 (Homo sapiens, UniProt P54821 80-166)
# Sequence of PRRX1 (Homo sapiens, UniProt P54821 80-166) (P54821 80-166): as the sequence (P54821 80-166 F113S) above, with S34F counted along it
# HOXA7 [23] = molecular target: HOXA7 (Homo sapiens, UniProt P31268 116-202)
# Sequence of HOXA7 (Homo sapiens, UniProt P31268 116-202) (P31268 116-202): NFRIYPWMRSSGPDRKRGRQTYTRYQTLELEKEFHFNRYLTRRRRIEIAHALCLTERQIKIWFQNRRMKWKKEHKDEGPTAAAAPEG
# MSX2 [24] = molecular target: MSX2 (Homo sapiens, UniProt P35548 130-214, R199I)
# Sequence of MSX2 (Homo sapiens, UniProt P35548 130-214, R199I) (P35548 130-214 R199I): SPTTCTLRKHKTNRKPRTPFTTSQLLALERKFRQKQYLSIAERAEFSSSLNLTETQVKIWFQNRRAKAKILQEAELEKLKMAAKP
# MSX2 [25] = molecular target: MSX2 (Homo sapiens, UniProt P35548 130-214)
# Sequence of MSX2 (Homo sapiens, UniProt P35548 130-214) (P35548 130-214): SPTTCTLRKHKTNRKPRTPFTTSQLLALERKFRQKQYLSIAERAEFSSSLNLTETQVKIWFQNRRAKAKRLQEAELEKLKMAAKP
# PROP1 [26] = molecular target: PROP1 (Homo sapiens, UniProt O75360 56-141)
# Sequence of PROP1 (Homo sapiens, UniProt O75360 56-141) (O75360 56-141): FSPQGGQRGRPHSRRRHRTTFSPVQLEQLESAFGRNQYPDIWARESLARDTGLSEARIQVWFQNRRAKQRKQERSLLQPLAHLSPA
# PROP1 [27] = molecular target: PROP1 (Homo sapiens, UniProt O75360 56-141, R99H)
# Sequence of PROP1 (Homo sapiens, UniProt O75360 56-141, R99H) (O75360 56-141 R99H): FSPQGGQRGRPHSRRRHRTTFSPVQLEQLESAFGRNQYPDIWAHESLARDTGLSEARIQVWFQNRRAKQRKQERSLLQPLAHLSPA
# PROP1 [28] = molecular target: PROP1 (Homo sapiens, UniProt O75360 56-141, F88S)
# Sequence of PROP1 (Homo sapiens, UniProt O75360 56-141, F88S) (O75360 56-141 F88S): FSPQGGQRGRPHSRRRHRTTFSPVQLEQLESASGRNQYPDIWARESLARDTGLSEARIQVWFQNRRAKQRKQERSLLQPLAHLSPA
# MSX2 [29] = molecular target: MSX2 (Homo sapiens, UniProt P35548 130-214, F161Y)
# Sequence of MSX2 (Homo sapiens, UniProt P35548 130-214, F161Y) (P35548 130-214 F161Y): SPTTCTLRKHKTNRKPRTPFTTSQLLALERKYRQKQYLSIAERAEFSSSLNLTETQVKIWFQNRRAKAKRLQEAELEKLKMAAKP
# HOXA7 [30] = molecular target: HOXA7 (Homo sapiens, UniProt P31268 116-202, W177C)
# Sequence of HOXA7 (Homo sapiens, UniProt P31268 116-202, W177C) (P31268 116-202 W177C): as the sequence (P31268 116-202) above, with W62C counted along it
# SIX6 [31] = molecular target: T10, SIX6 (Homo sapiens, UniProt O95475 114-200, L167I)
# T10 sequence: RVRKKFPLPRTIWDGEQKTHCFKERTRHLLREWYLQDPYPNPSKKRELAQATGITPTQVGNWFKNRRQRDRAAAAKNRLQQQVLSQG
# SIX6 [32] = molecular target: T11, SIX6 (Homo sapiens, UniProt O95475 114-200, L143V)
# T11 sequence: T10 sequence with L30V, I54L
# SIX6 [33] = molecular target: T12, SIX6 (Homo sapiens, UniProt O95475 114-200, H141N)
# T12 sequence: T10 sequence with H28N, I54L
# SIX6 [34] = molecular target: T13, SIX6 (Homo sapiens, UniProt O95475 114-200, T165P)
# T13 sequence: T10 sequence with T52P, I54L
# SIX6 [35] = molecular target: T14, SIX6 (Homo sapiens, UniProt O95475 114-200, L167M)
# T14 sequence: T10 sequence with I54M
# SIX6 [36] = molecular target: T15, SIX6 (Homo sapiens, UniProt O95475 114-200, L143M)
# T15 sequence: T10 sequence with L30M, I54L
# SIX6 [37] = molecular target: T16, SIX6 (Homo sapiens, UniProt O95475 114-200, L143I)
# T16 sequence: T10 sequence with L30I, I54L
# SIX6 [38] = molecular target: T17, SIX6 (Homo sapiens, UniProt O95475 114-200, T165G)
# T17 sequence: T10 sequence with T52G, I54L
# SIX6 [39] = molecular target: T18, SIX6 (Homo sapiens, UniProt O95475 114-200, T139Q)
# T18 sequence: T10 sequence with T26Q, I54L
# SIX6 [40] = molecular target: T19, SIX6 (Homo sapiens, UniProt O95475 114-200, T165A)
# T19 sequence: T10 sequence with T52A, I54L
# SIX6 [41] = molecular target: T20, SIX6 (Homo sapiens, UniProt O95475 114-200, L167V)
# T20 sequence: T10 sequence with I54V
# SIX6 [42] = molecular target: T21, SIX6 (Homo sapiens, UniProt O95475 114-200)
# T21 sequence: T10 sequence with I54L
# SIX6 [43] = molecular target: T22, SIX6 (Homo sapiens, UniProt O95475 114-200, T165I)
# T22 sequence: T10 sequence with T52I, I54L
# Sequence of HOXB9 (Homo sapiens, UniProt P17482 171-250, T197M) (P17482 171-250 T197M): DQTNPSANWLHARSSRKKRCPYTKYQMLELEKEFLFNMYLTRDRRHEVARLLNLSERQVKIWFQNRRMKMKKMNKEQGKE
sequence,measurement,setting,value
GCCGCAGC,binding signal,VENTX [1],"8.08 upbm affinity estimate (log intensity, higher = more binding, comparable within an allelic series)"
same,binding signal,HOXB9 [2],"8.46 upbm affinity estimate (log intensity, higher = more binding, comparable within an allelic series)"
same,binding signal,VENTX [3],"8.11 upbm affinity estimate (log intensity, higher = more binding, comparable within an allelic series)"
same,binding signal,PAX4 [4],"9.27 upbm affinity estimate (log intensity, higher = more binding, comparable within an allelic series)"
same,binding signal,PRRX1 [5],"9.25 upbm affinity estimate (log intensity, higher = more binding, comparable within an allelic series)"
same,binding signal,VENTX [6],"8.14 upbm affinity estimate (log intensity, higher = more binding, comparable within an allelic series)"
same,binding signal,PAX4 [7],"9.2 upbm affinity estimate (log intensity, higher = more binding, comparable within an allelic series)"
same,binding signal,HOXB9 [8],"8.33 upbm affinity estimate (log intensity, higher = more binding, comparable within an allelic series)"
same,binding signal,ALX1 [9],"6.7 upbm affinity estimate (log intensity, higher = more binding, comparable within an allelic series)"
same,binding signal,ALX3 [10],"7.73 upbm affinity estimate (log intensity, higher = more binding, comparable within an allelic series)"
same,binding signal,PAX4 [11],"9.23 upbm affinity estimate (log intensity, higher = more binding, comparable within an allelic series)"
same,binding signal,ALX1 [12],"6.73 upbm affinity estimate (log intensity, higher = more binding, comparable within an allelic series)"
same,binding signal,PAX4 [13],"9.18 upbm affinity estimate (log intensity, higher = more binding, comparable within an allelic series)"
same,binding signal,ALX3 [14],"7.89 upbm affinity estimate (log intensity, higher = more binding, comparable within an allelic series)"
same,binding signal,PAX4 [15],"9.21 upbm affinity estimate (log intensity, higher = more binding, comparable within an allelic series)"
same,binding signal,ALX3 [16],"7.75 upbm affinity estimate (log intensity, higher = more binding, comparable within an allelic series)"
same,binding signal,HOXB9 [17],"8.46 upbm affinity estimate (log intensity, higher = more binding, comparable within an allelic series)"
same,binding signal,ALX3 [18],"7.74 upbm affinity estimate (log intensity, higher = more binding, comparable within an allelic series)"
same,binding signal,PAX4 [19],"9.18 upbm affinity estimate (log intensity, higher = more binding, comparable within an allelic series)"
same,binding signal,ALX1 [20],"6.7 upbm affinity estimate (log intensity, higher = more binding, comparable within an allelic series)"
same,binding signal,ALX3 [21],"7.75 upbm affinity estimate (log intensity, higher = more binding, comparable within an allelic series)"
same,binding signal,PRRX1 [22],"9.47 upbm affinity estimate (log intensity, higher = more binding, comparable within an allelic series)"
CCCGGACG,binding signal,VENTX [1],"7.96 upbm affinity estimate (log intensity, higher = more binding, comparable within an allelic series)"
same,binding signal,HOXB9 [2],"8.39 upbm affinity estimate (log intensity, higher = more binding, comparable within an allelic series)"
same,binding signal,VENTX [3],"7.88 upbm affinity estimate (log intensity, higher = more binding, comparable within an allelic series)"
same,binding signal,HOXA7 [23],"8.42 upbm affinity estimate (log intensity, higher = more binding, comparable within an allelic series)"
same,binding signal,VENTX [6],"8.04 upbm affinity estimate (log intensity, higher = more binding, comparable within an allelic series)"
same,binding signal,HOXB9 [8],"8.49 upbm affinity estimate (log intensity, higher = more binding, comparable within an allelic series)"
same,binding signal,MSX2 [24],"9.41 upbm affinity estimate (log intensity, higher = more binding, comparable within an allelic series)"
same,binding signal,MSX2 [25],"9.27 upbm affinity estimate (log intensity, higher = more binding, comparable within an allelic series)"
same,binding signal,PROP1 [26],"6.37 upbm affinity estimate (log intensity, higher = more binding, comparable within an allelic series)"
same,binding signal,PROP1 [27],"6.67 upbm affinity estimate (log intensity, higher = more binding, comparable within an allelic series)"
same,binding signal,HOXB9 [17],"8.54 upbm affinity estimate (log intensity, higher = more binding, comparable within an allelic series)"
same,binding signal,PROP1 [28],"6.37 upbm affinity estimate (log intensity, higher = more binding, comparable within an allelic series)"
same,binding signal,MSX2 [29],"9.4 upbm affinity estimate (log intensity, higher = more binding, comparable within an allelic series)"
same,binding signal,HOXA7 [30],"8.37 upbm affinity estimate (log intensity, higher = more binding, comparable within an allelic series)"
GGCGGAAC,binding signal,VENTX [1],"8.14 upbm affinity estimate (log intensity, higher = more binding, comparable within an allelic series)"
same,binding signal,SIX6 [31],"8.85 upbm affinity estimate (log intensity, higher = more binding, comparable within an allelic series)"
same,binding signal,VENTX [3],"8.22 upbm affinity estimate (log intensity, higher = more binding, comparable within an allelic series)"
same,binding signal,SIX6 [32],"8.81 upbm affinity estimate (log intensity, higher = more binding, comparable within an allelic series)"
same,binding signal,SIX6 [33],"8.78 upbm affinity estimate (log intensity, higher = more binding, comparable within an allelic series)"
same,binding signal,SIX6 [34],"8.99 upbm affinity estimate (log intensity, higher = more binding, comparable within an allelic series)"
same,binding signal,VENTX [6],"8.15 upbm affinity estimate (log intensity, higher = more binding, comparable within an allelic series)"
same,binding signal,SIX6 [35],"8.81 upbm affinity estimate (log intensity, higher = more binding, comparable within an allelic series)"
same,binding signal,SIX6 [36],"8.85 upbm affinity estimate (log intensity, higher = more binding, comparable within an allelic series)"
same,binding signal,SIX6 [37],"8.84 upbm affinity estimate (log intensity, higher = more binding, comparable within an allelic series)"
same,binding signal,SIX6 [38],"8.85 upbm affinity estimate (log intensity, higher = more binding, comparable within an allelic series)"
same,binding signal,SIX6 [39],"8.82 upbm affinity estimate (log intensity, higher = more binding, comparable within an allelic series)"
same,binding signal,SIX6 [40],"8.85 upbm affinity estimate (log intensity, higher = more binding, comparable within an allelic series)"
same,binding signal,SIX6 [41],"8.86 upbm affinity estimate (log intensity, higher = more binding, comparable within an allelic series)"
same,binding signal,SIX6 [42],"8.77 upbm affinity estimate (log intensity, higher = more binding, comparable within an allelic series)"
same,binding signal,SIX6 [43],"8.82 upbm affinity estimate (log intensity, higher = more binding, comparable within an allelic series)"
